The source made the active and inactive calls.
Test: viability profiling in MM1S myeloma cells – cell-based, resazurin fluorescence, basal, 24 h, PK04 Diversity Set, profiling panel (AID 1174);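 note: MM1S multiple myeloma cell line; test concentration not given here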
Conditions: higher = more signal, called active from +8 up or from −8 down

| SMILES | z-score |
| --- | --- |
| Cc1ccc(S[C@]2(C(=O)O)CC(=O)N(Cc3cc(C(F)(F)F)cc(C(F)(F)F)c3)[C@@H]2c2ccc(CO)cc2)cc1 | -0.543 (inactive) |
| CC(C)Cc1ccc(CN2CC[C@@H](NC(=O)Nc3ccccc3)C2)cc1 | -9.38 (active) |
| C=CC1c2cc(O)c(OC)cc2CCN1Cc1cc2c(cc1Br)OCO2 (stereo unspecified) | -2.21 (inactive) |
| O=C1O[C@H](c2ccccc2)[C@H](c2ccccc2)N2[C@H]1[C@@H](C(=O)N1CCN(c3ncccn3)CC1)[C@]1(C(=O)Nc3ccc(C#CC4(O)CCCCCC4)cc31)[C@H]2c1ccc(OCCO)cc1 | -0.484 (inactive) |
| COC(=O)C(CC#Cc1ccc2c(c1)[C@]1(C(=O)N2)[C@H](c2ccccc2OCCO)N2[C@H](c3ccccc3)[C@H](c3ccccc3)OC(=O)[C@H]2[C@@H]1C(=O)NC[C@H](O)c1ccccc1)C(=O)OC | -6.75 (inactive) |
| Cc1ccccc1C(O)C1C=CC2C(=O)N(C)C(=O)C2N1N(c1ccccc1)c1ccccc1 (stereo unspecified) | -0.166 (inactive) |
| CCC[C@@H]1C[C@@]1(CCC)[C@@H](NC(=O)OCc1ccccc1)c1ccc(-c2ccccc2)cc1 | 0.879 (inactive) |
| CN(C)C(=O)C1N=C(c2ccc(OCCCO)cc2)N(c2ccccc2)O1 (stereo unspecified) | 0.689 (inactive) |
| O=C1O[C@H](c2ccccc2)[C@H](c2ccccc2)N2[C@H]1[C@@H](C(=O)O)[C@]1(C(=O)Nc3ccc(C#CC4=CCCCC4)cc31)[C@H]2c1ccc(O)cc1 | 0.248 (inactive) |
| C=CCOC(=O)[C@H]1[C@@H]2C(=O)O[C@@H](c3ccccc3)[C@@H](c3ccccc3)N2[C@@H](c2ccc(OCCOC(=O)[C@H]3C[C@H]4C(=O)N[C@@H](CCCCNC(C)=O)C(=O)N4[C@H]3c3ccc(O)cc3)cc2)[C@]12C(=O)Nc1ccccc12 | 1.74 (inactive) |
| CN1C(=O)C2C=CC(C(O)c3cccc4ccccc34)N(N3CCCCC3)C2C1=O (stereo unspecified) | -1.41 (inactive) |
| C=CCOC(=O)[C@H]1[C@@H]2C(=O)O[C@@H](c3ccccc3)[C@@H](c3ccccc3)N2[C@@H](c2ccc(OCCOC(=O)[C@@H]3C[C@@H]4C(=O)N5CCC[C@H]5C(=O)N4[C@@H]3c3ccc(O)cc3)cc2)[C@]12C(=O)Nc1ccc(I)cc12 | -0.996 (inactive) |
| O=C1C2C=CC(C(O)c3ccccc3)N(Nc3ccccc3F)C2C(=O)N1c1ccccc1 (stereo unspecified) | -1.07 (inactive) |
| CN(C)c1ccc(C(O)C2C=CC3C(=O)N(c4ccccc4)C(=O)C3N2Nc2ccc([N+](=O)[O-])cc2)cc1 (stereo unspecified) | -0.96 (inactive) |
| [N-]=[N+]=NCc1ccccc1[C@H]1OC(c2ccc(OCCCO)cc2)=N[C@@]1(CCS(=O)(=O)c1ccccc1)C(=O)N1CCCCC1 | -1.55 (inactive) |
| C=CCOC(=O)[C@H]1[C@@H]2C(=O)O[C@@H](c3ccccc3)[C@@H](c3ccccc3)N2[C@@H](c2ccc(OCCOC(=O)[C@@H]3C[C@@H]4C(=O)N[C@@H](CCCCNC(C)=O)C(=O)N4[C@@H]3c3ccc(O)cc3)cc2)[C@]12C(=O)Nc1ccc(I)cc12 | -1.77 (inactive) |
| COc1cc2c(cc1OC)CN(C(=O)[C@@H]1[C@H]3C(=O)O[C@H](c4ccccc4)[C@H](c4ccccc4)N3[C@H](c3ccc(OCCO)cc3)[C@@]13C(=O)Nc1ccc(C#CC4(O)CCCCCC4)cc13)CC2 | 0.341 (inactive) |
| C=C(/C(=C/C[C@H](OC(C)=O)c1ccccc1OCCO)c1cc(C(=O)OC)ccc1OC)C(C)C | 0.121 (inactive) |

| SMILES | z-score |
| --- | --- |
| CCOC(=O)C[C@H]1[C@H](OC(=O)c2cc3ccccc3oc2=O)[C@@H](NC(=O)c2ccc(-c3ccccc3)cc2)c2cc(OCCCO)ccc2N1C(=O)c1ccc2ccccc2n1 | 0.389 (inactive) |
| CN(C)CCCCNC(=O)[C@@H]1C[C@@H]2C(=O)N[C@@H](Cc3ccccc3)C(=O)N2[C@@H]1c1cccc(OCCO)c1 | 0.977 (inactive) |
| COc1ccc([Si](C)(C)[C@@H]2[C@@H](CCO)O[C@]3(C(=O)N(Cc4ccc(N5CCCCC5=O)cc4)c4ccccc43)[C@H]2C)cc1 | -0.75 (inactive) |
| COCCOC(=O)N1C(=O)[C@@]2(c3cc(C#CC4=CCCCC4)ccc31)[C@H](c1ccccc1OCCO)N1[C@H](c3ccccc3)[C@H](c3ccccc3)OC(=O)[C@H]1[C@@H]2C(=O)Nc1nc2ccccc2s1 | -0.774 (inactive) |
| CCCCC(=C=CC[C@@H](O)c1ccccc1OCCO)C[C@@H](O)COCc1ccccc1 | 0.12 (inactive) |
| Cc1ccc(S[C@]2(C(=O)NCC(F)(F)F)CC(=O)N(Cc3ccccc3)[C@@H]2c2ccc(CO)cc2I)cc1 | -3.15 (inactive) |
| O=C(NCC(F)(F)F)[C@@H]1c2ccccc2C(=O)N(Cc2cc(F)cc(C(F)(F)F)c2)[C@H]1c1ccc(CO)cc1 | 0.0875 (inactive) |
| C=C(CCCC)/C(=C/C[C@@H](OC(=O)c1ccncc1)c1ccccc1OCCO)c1cnc2ccccc2c1 | -1.09 (inactive) |
| [N-]=[N+]=Nc1ccccc1C[C@]1(C(=O)N2CCOCC2)N=C(c2ccc(OCCCO)cc2)O[C@H]1c1ccccc1 | -1.25 (inactive) |
| CCCNC(=O)[C@@H]1c2ccccc2C(=O)N(C(C)C)[C@H]1c1ccc(CO)cc1 | 0.551 (inactive) |
| O=C1O[C@H](c2ccccc2)[C@H](c2ccccc2)N2[C@H]1[C@@H](C(=O)Nc1nc3ccccc3s1)[C@]1(C(=O)Nc3ccc(C#CC4(O)CCCCCC4)cc31)[C@H]2c1ccccc1OCCO | -3.4 (inactive) |
| O=C1OCC=C[C@H]2OC34C=CCN(Cn5nnc6ccccc65)C(=O)[C@H]3N(CCCO)C(=O)[C@@H]4[C@@H]12 (stereo partly specified) | -0.319 (inactive) |
| COC(=O)[C@@]1(Cc2ccccc2)[C@H]2c3cc(C(=O)N(C)C)n(Cc4c(CO)[nH]cc(C)c4=O)c3C[C@H]2CN1C(=O)c1ccccc1 | -0.706 (inactive) |
| COC(=O)[C@@]1(Cc2ccc(OC)cc2)[C@H]2c3cc(C(=O)N(C)C)n(Cc4ccc(Cl)c(C(F)(F)F)c4)c3C[C@H]2CN1C(=O)c1ccccc1 | -2.74 (inactive) |
| C=CCNC(=O)[C@H]1[C@@H]2C(=O)O[C@@H](c3ccccc3)[C@@H](c3ccccc3)N2[C@@H](c2ccc(O)cc2)[C@]12C(=O)N(C(=O)OCCOC)c1ccccc12 | -0.331 (inactive) |
| CCCCCCCCCCC(O)C1C=CC2C(=O)N(C)C(=O)C2N1NC(=O)OC(C)(C)C (stereo unspecified) | -4.74 (inactive) |
| NC(N)=NCCCn1cc(CNC(=O)[C@@H](N)Cc2ccccc2)nn1 | -0.433 (inactive) |
| CCOC(=O)C1CCCCN1 (stereo unspecified) | 0.122 (inactive) |

From PubChem BioAssay
